# Reference: PubChem BioAssay (NCI)
# About 83,000 compounds went through this panel and 20% of them were active in at least one assay; those are over-represented in the sample as a whole.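 Single-dose data. Exposure time 48 hours. Values below 10 considered active.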 Activity calls are given as the source filed them.
# Test system: SNB-75 CNS
# Test: NCI-60 one-dose screen, 48 h (100 = growth as untreated, 0 = no growth, -100 = all killed)
# Details: 10 µM unless noted
# Protocol: Growth inhibition of the SNB-75 human tumor cell line is measured as a screen for anti-cancer activity. Cells are grown in 96 well plates and exposed to the test compound for 48 hours. Compounds are tested at a single concentration, which is 10^-5 M for most compounds. The reported endpoint is percent growth (GI% or GIPRCNT), where numbers from 0 - 100% represent growth inhibition, and numbers from -100% - 0 represent cell death. For example, a value of 40 represents 60% growth inhibition. A value of 0 means no net growth occurred over the course of the experiment. A value of -40 indicates 40% of cells at the beginning of the experiment died by the end of the experiment. A value of -100 means all cells are dead at the end of the experiment.
# NCI-60 Human Tumor Cell Lines Screen was performed using the standard one-dose NCI protocol, which is described in more detail at https://dtp.cancer.gov/discovery_development/nci-60/default.htm.
# Compounds with GIPRCNT values below 10 were considered active. Activity score was based on GIPRCNT using the following formula: […]
# Score is 0 for GIPRCNT values of 100 or above, 50 for GIPRCNT values of 0, and 100 for GIPRCNT values of -100.
row,Compound,growth
1,COc1nc2ccccc2cc1/C=[N+](\[O-])c1ccccc1,73% (inactive)
2,COc1cccc(-c2cc(-c3ccc(Nc4nc(Nc5ccc(Cl)cc5)nc(Nc5ccc(Cl)cc5)n4)cc3)nc(N)c2C#N)c1,65.9% (inactive)
3,O=c1c(Cc2ccc(F)cc2)cc(-c2ccccc2)nn1C/C(=N/O)c1ccccc1,57.8% (inactive)
4,CCN1C(=O)N(CC)C2C1NN=c1s/c(=C\c3ccccc3)c(=O)n12 (stereo not given),20.8% (inactive)
5,COC1=C(OC)C(=O)C(CCCCCCCCCCO)=C(C)C1=O,62.1% (inactive)
6,Cc1cc2nc(C(Cl)Cl)nc(-c3ccccc3)n2n1,-4.36% (active)
7,Cc1ccc(NC(=O)c2ccc(Nc3ncnc4c3cnn4-c3cccc(F)c3)cc2)cc1,93.5% (inactive)
8,N#C/C(=C\c1cccc2cnccc12)N1N=NC2C=CC=CC21 (stereo not given),7.27% (active)
9,COc1ccc(S(=O)(=O)NC2c3ccccc3CC2O)cc1OC (stereo not given),80.1% (inactive)
10,CCOC(=O)CSc1nc2sc3c(c2c(=O)n1-c1ccccc1)CCCCC3,112% (inactive)
11,O=C1Nc2ccccc2/C1=C/c1cccn1CCCCCCn1c2ccccc2c(=O)c2ccccc21,92.3% (inactive)
12,COC12C=C/C(=C(/C(=O)OCc3ccccn3)C(=O)CCCCCCCCC3(OC)C=C/C(=C(/C(=O)OCc4ccccn4)C(=O)CCCCCCCC1)O3)O2,1.28% (active)
13,CC(=O)Oc1ccccc1C(=O)N(Cc1ccc2c(Cl)cc(Cl)c(O)c2n1)c1ccccc1,51.2% (inactive)
14,Cc1ccc(Nc2nc(N)nc(N)c2N=O)cc1Cl,49.5% (inactive)
15,CO[C@H]1/C=C/O[C@@]2(C)Oc3c(C)c(O)c4c(O)c(c5c(nc6cc(C)ccn65)c4c3C2=O)NC(=O)/C(C)=C\C=C\[C@H](C)[C@H](O)[C@@H](C)C(O)[C@@H](C)[C@H](OC(C)=O)[C@@H]1C (stereo not given in full),86.4% (inactive)
16,Nc1nc(N)c2c(n1)NC(c1ccc3c(c1)OCO3)CC(c1cccc(Nc3ccncc3)c1)=N2 (stereo not given),66.9% (inactive)
17,Cc1cc(C(=O)Nc2cc(Nc3ncccc3-c3ncnc4nc[nH]c34)ccc2F)cc(C(C)(C)C#N)c1,79.5% (inactive)
18,Cc1c(C(=O)C(SC(=S)N2CCOCC2)SC(=S)N2CCOCC2)nnn1-c1ccc([N+](=O)[O-])cc1,94.2% (inactive)
19,Nc1c(C(=O)c2ccc(Cl)cc2)sc(Nc2ccccc2)c1-c1nc2ccccc2s1,18.1% (inactive)
20,CCCC[N+]1(C)CCN=C1Cc1ccccc1 (stereo not given),99.6% (inactive)

row,Compound,growth
1,O=C(CN1C(=O)c2ccccc2S1(=O)=O)Nc1nc(-c2cc3ccccc3oc2=O)cs1,97.3% (inactive)
2,CCOC(=O)c1c2c(n3ccc(NC(=O)CCN4CCCC4)cc13)C(=O)c1ncccc1C2=O,-97.5% (active)
3,COc1ccc(-c2nc(SCCC(C)C)nc(N/N=C(/C)c3ccc(N)cc3)c2C#N)cc1,81.4% (inactive)
4,C=C(c1ccc(C(=O)O)c(F)c1)c1cc2c(cc1C)C(C)(C)C=CC2(C)C,89.9% (inactive)
5,O=C(Cn1cc(CSc2nc3ccccc3o2)nn1)Nc1ccc([N+](=O)[O-])cc1,79.4% (inactive)
6,CC(C)CCc1nc2ccc(NCc3ccc(OCCN4CCC(C)CC4)cc3)cc2[nH]1,90.8% (inactive)
7,O=CN1N=C(c2cccc(Nc3ccncc3)c2)CC1c1ccc2c(c1)OCO2 (stereo not given),88.4% (inactive)
8,COc1ccc(C2=C/C(=C\c3ccccc3O)C(=O)N2Cc2ccccc2)cc1,92.3% (inactive)
9,CC(C)c1nc(N(C)S(C)(=O)=O)nc(-c2ccc(F)cc2)c1/C=C/C(=O)C[C@@H](O)CC(=O)O,91.4% (inactive)
10,CC(C)n1cc(C2=C(c3cccc4ccccc34)C(=O)NC2=O)c2cc(Br)ccc21,38.6% (inactive)
11,COc1ccc(Cn2cc(C(=O)N=Nc3c(O)[nH]c4ccc(Br)cc34)nn2)cc1,112% (inactive)
12,COC(=O)c1c(C(=O)OC)c2ccc3c4ncccc4ccc3n2c1C(=O)c1ccc(C)cc1,95.2% (inactive)
13,CCOC(=O)C1=C(C)N(C)C(=O)N(C)C1c1ccccc1 (stereo not given),79.2% (inactive)
14,CCOc1ccccc1NC(=O)CCC(=O)OC,75.7% (inactive)
15,CCCS(=O)(=O)Nc1cccc(Nc2ncnc3cc(NC(=O)CCl)ccc23)c1Cl,-93.3% (active)
16,Cc1nc2c(c(-c3ccccc3)n1)Cc1c(ccc3ccccc13)O2,92.2% (inactive)
17,CCOC(=O)c1cc(C(=O)c2cc(OC)cc(OC)c2)n2ncccc12,23.5% (inactive)
18,C/C=C(/C)C(=O)O[C@@H]1CC(C)(C)CC2C34OC(=O)[C@@]21CC[C@@]3(C)[C@]1(C)CCC2C(C)(C)C(=O)CC[C@]2(C)C1C[C@@H]4O (stereo not given in full),64.1% (inactive)
19,O=c1ccc2nc(-c3ccccc3)nn(-c3ccccn3)c-2c1,106% (inactive)
20,CNC(=O)c1cc(Oc2ccc3nc(NC(=O)NC(C)C)sc3c2)ccn1,93.9% (inactive)
